Results on four molecules are retold here after PubChem BioAssay.

Broadly, the viability is a read-out of living cells in per cent, often relative to untreated cells.

Several values for one entry are separate records, joined by “and”; a condition that tells them apart may be missing. Equal values may be shown once. Activity calls are given as the source filed them.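 Rule for the calls, unless noted: active = compounds whose cell count with miR-34 switched on is under 0.7 times the count with it off; inactive = the rest.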

Assay [1] is described as follows: P. berghei load reduction in hepatocytes – cell-based, HepG2, luciferase luminescence, HepG2 viability, primary screen (AID 624349; in the data active = parasite load remaining mostly below about 12%, no sharp cut-off; inactive = mostly above about 10%;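 note: 100% = mean of DMSO negative control wells on the same plate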). The conditions noted are these: P. berghei liver stage in HepG2, luciferase luminescence, concentration not given here; parasite load remaining: stronger effect = lower value; viability: measured here: HepG2 viability without parasites.
Assay [2] in a line: Wnt pathway potentiators raising nuclear beta-catenin – imaging, WNT3A-conditioned medium, mouse C2C12, NPC library, primary screen (AID 1117326; in the data active = nuclear beta-catenin stimulation mostly above about 4.2%, no sharp cut-off; inactive = mostly below about 10%). The conditions noted are these: stronger effect = higher value.
The nature of assay [3]: stimulators of insulin release from INS-1E, primary screen, cell-based, 5 mM glucose, NPC library (AID 1117329;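 active = compound raises insulin release from rat beta cells at 5 mM glucose, no numeric limit stated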). The conditions noted are these: rat INS-1E insulin secretion, at 10 µM, stronger effect = higher value.
Assay [4] can be described thus: growth inhibition of GSK3B-pretreated HCT116 cells – cell-based, CellTiter-Glo, 0.2 to 20 µM (AID 1117336;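 active = compounds lowering colon cancer cell viability after pretreatment blocking the GSK3B kinase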). The conditions noted are these: HCT116 viability after GSK3B inhibitor, at 20 µM, stronger effect = higher value.
Assay [5] is described as follows: inhibition of endothelial tube formation, primary screen, imaging, VEGF stimulated, CD31 staining, tube area, NPC library (AID 1117340;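 active = compound that reduces growth-factor-driven endothelial tube area in a mixed cell culture, no cutoff stated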). The settings on record: VEGF-stimulated ADSC/ECFC co-culture, at 10 µM, stronger effect = higher value.
A short description of assay [6]: GLP1 release stimulators, primary, NCI-H716, NPC library (AID 1117341;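 active = compound raises GLP1 secretion from the human gut endocrine cells, with no numeric limit stated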). The conditions noted are these: NCI-H716 cells, at 10 µM, stronger effect = higher value.
A short description of assay [7]: HCT116 colon cancer cell growth inhibition, primary screen, CellTiter-Glo luminescence, NPC library (AID 1117342;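 active = compounds that lower survival of HCT116 colon cancer cells in the luminescence readout, no numeric limit stated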). The conditions noted are these: at 20 µM (top of the series). In general terms: Cellular ATP, detected with luciferase, serves as a proxy for viable cell number.
The nature of assay [8]: reduced SW480 viability measured with CellTiter-Glo, NPC library, primary (AID 1117343;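 active = compounds that lower viability of the colon cancer cells in the luminescence readout, with no numeric limit stated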). The conditions noted are these: CellTiter-Glo luminescence; at 20 µM (top of the series) unless noted.
Assay [9] is described as follows: NPC library primary testing for decreased DLD-1 cell viability via CellTiter-Glo (AID 1117346;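 active = compounds that lower survival of DLD-1 colon cancer cells in the luminescence readout, no cutoff given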). The settings on record: DLD-1 viability, CellTiter-Glo luminescence; at 20 µM (top of the series).
Assay [10] in a line: EMT-state selective cytotoxicity in co-culture – imaging, PC-3E GFP, TEM4-18 mCherry, primary screen (AID 1345086;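 active = compounds killing one labelled cell type while sparing the other, by normalised counts and ratio limits, not self-fluorescent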;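 for all read-outs here: cells exposed to compound for 72 h before imaging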;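 for red/green cell ratio (normalised): normalised mesenchymal count divided by normalised epithelial count so high means epithelial killing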). The conditions noted are these: PC-3E GFP / TEM4-18 mCherry co-culture, imaging cell counts, at 1 µM; for red/green cell ratio (normalised): actives lie on both sides, counts scaled to control wells, 1 = unselective.
A short description of assay [11]: viability loss with induced miR-34 in A549 – imaging, A549 dox-inducible miR-34, nuclei and caspase counts, primary screen (AID 1347080). The conditions noted are these: A549 miR-34 inducible, Hoechst nuclei count, 48 h.
A short description of assay [12]: MELAS cybrid and Rieske KO viability enhancers – cell-based, MELAS cybrids, Rieske KO mouse fibroblasts, CellTiter-Glo, primary screen (AID 1508586;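 active = mean z-score across replicates of 1.96 or higher in either the MELAS or the Rieske mutant cell line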;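 note: z relative to plate mean and SD of compound and empty wells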). The settings on record: low glucose.
In assay [13] the target is NAD(+) hydrolase SARM1 (Homo sapiens) (UniProt Q6SZW1). The experiment in a line: blocking NAD cleavage by SARM1 SAM-TIR – cell lysate, NAD-Glo luminescence (AID 1508614;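 active = compound whose remaining NAD level is above about 45 nM, limit read from the data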;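 note: higher remaining NAD means stronger inhibition of SARM1 NADase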). The conditions noted are these: SAM-TIR HEK293T lysate NADase, at 1 µM, stronger effect = higher value.
Chain of NAD(+) hydrolase SARM1 (Homo sapiens) (Q6SZW1 whole entry, looked up): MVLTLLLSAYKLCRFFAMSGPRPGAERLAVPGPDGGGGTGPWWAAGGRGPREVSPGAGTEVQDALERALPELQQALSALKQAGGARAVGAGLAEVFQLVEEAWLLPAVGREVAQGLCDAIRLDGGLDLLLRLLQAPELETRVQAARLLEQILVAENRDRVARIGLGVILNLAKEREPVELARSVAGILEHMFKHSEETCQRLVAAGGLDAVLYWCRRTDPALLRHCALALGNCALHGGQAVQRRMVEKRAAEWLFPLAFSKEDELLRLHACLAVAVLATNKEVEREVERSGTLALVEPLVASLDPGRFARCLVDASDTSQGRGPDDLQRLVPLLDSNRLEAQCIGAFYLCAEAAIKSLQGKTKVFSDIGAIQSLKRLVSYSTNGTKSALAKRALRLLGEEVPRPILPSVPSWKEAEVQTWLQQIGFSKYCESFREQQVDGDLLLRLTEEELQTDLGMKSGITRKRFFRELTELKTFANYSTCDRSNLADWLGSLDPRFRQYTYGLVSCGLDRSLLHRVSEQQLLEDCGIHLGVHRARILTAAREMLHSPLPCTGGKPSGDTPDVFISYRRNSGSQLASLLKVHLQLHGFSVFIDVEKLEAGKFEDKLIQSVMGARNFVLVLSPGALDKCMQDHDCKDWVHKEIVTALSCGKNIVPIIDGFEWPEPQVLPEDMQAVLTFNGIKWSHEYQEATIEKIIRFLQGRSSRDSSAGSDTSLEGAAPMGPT
Assay [14] can be described thus: compounds altering viability of human ES cells (AID 493140; call rule not given here;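 note: cells exposed to compounds for four days before counting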). The conditions noted are these: human embryonic stem cell survival screen; stronger effect = higher value.
The mark [15] stands for this setting: measured here: epithelial PC-3E GFP cell survival.
Setting [16] is: measured here: mesenchymal TEM4-18 mCherry cell survival.
[17] abbreviates: stronger effect = lower value, cell number ratio, induced over uninduced.
Setting [18] is: measured here: relative caspase fold change +Dox/-Dox.
The mark [19] stands for this setting: measured here: total cells with miR-34 induction, stronger effect = lower value.
The mark [20] stands for this setting: measured here: total cells without miR-34 induction.
[21] abbreviates: MELAS cybrid survival, CellTiter-Glo 48 h, stronger effect = higher value.
Setting [22] is: Rieske KO mouse fibroblast survival, CellTiter-Glo 72 h.

Consider `CCN(C)C(=O)Oc1cccc([C@H](C)N(C)C)c1`, for which the parasite load remaining in assay [1] is 32.3% (inactive). In [1], the viability turned out to be 99%. For the same molecule, the nuclear beta-catenin stimulation in assay [2] (at 10 µM) was -0.2% (inactive); in assay [2] (stimulation, at 2 µM) it was 0.4%. In addition, the insulin secretion stimulation in assay [3] was 6.4% (inactive). In [4], the viability decrease was 5.7% (inactive). The tube area decrease in [5] is -0.5% (inactive). Besides, the GLP1 secretion stimulation in [6] is 2.5% (inactive). Also, the inhibition of viability in assay [7] is 25.9% (inactive). Also, the figures for the viability decrease (inhibition) in assay [8] and in assay [9] were 17.2% (inactive) and 0.2% (inactive), respectively. Besides, the red/green cell ratio (normalised) in [10] is 1.13 (inactive). Moreover, the values for the normalised cell number in [10] (setting [15]) and in assay [10] (setting [16]) were 1.24 and 1.4, respectively. The values for the fold change in assay [11] (setting [17]) and in [11] (setting [18]) were 0.884 (inactive) and 1.13, respectively. Also, the cell count in assay [11] (setting [19]) came to 10100; in assay [11] (setting [20]), 11400. Also, the z-score is -0.629 (inactive) and -0.546 (inactive) in assay [12] (setting [21]); -0.737 and -0.15 in assay [12] (setting [22]).

Turning to `O=C1Cc2cc(CCN3CCN(c4nsc5ccccc45)CC3)c(Cl)cc2N1`, the nuclear beta-catenin stimulation in assay [2] (at 10 µM) was 0.7% (inactive); in [2] (stimulation, at 2 µM) it was 0.6%. Besides, the insulin secretion stimulation in assay [3] is 0.65% (inactive). The viability decrease in assay [4] is 117% (active). In addition, in assay [5], the tube area decrease was 22.4% (inactive). In addition, the GLP1 secretion stimulation in assay [6] is 2.9% (inactive). For the same molecule, the inhibition of viability in [7] was 124% (active). Besides, the results for the viability decrease (inhibition) in assay [8] and in assay [9] were 91.1% (active) and 101% (active), respectively. Also, in assay [10], the red/green cell ratio (normalised) was 0.94 (inactive). Further, the results for the normalised cell number in assay [10] (setting [15]) and in assay [10] (setting [16]) were 1.17 and 1.1, respectively. Moreover, the fold change in [11] (setting [17]) was 0.799 (inactive) and 0.929 (inactive) and 0.946 (inactive); in assay [11] (setting [18]), 1.72 and 0.693 and 2.86. The cell count in [11] (setting [19]) was 4490 and 6730 and 8460; in assay [11] (setting [20]), 5620 and 7240 and 8940. Further, the z-score in assay [12] (setting [21]) was -0.541 (inactive) and 0.954 (inactive); in assay [12] (setting [22]) it was 1.41 and -0.174. Also, in [13], the remaining NAD was 10 nM (inactive).

Take `O=C(O)[C@H](O)[C@@H](O)[C@H](O[C@@H]1O[C@H](CO)[C@H](O)[C@H](O)[C@H]1O)[C@H](O)CO`: the survival in [14] was 11.8 (inactive). The parasite load remaining in [1] is 68% (inactive) and 86.7% (inactive). Further, the viability in assay [1] was 96.5% and 74.2%. The nuclear beta-catenin stimulation in [2] (at 10 µM) was -1.5% (inactive); in [2] (stimulation, at 2 µM), -0.6%. Besides, in assay [3], the insulin secretion stimulation was 5.9% (inactive). In [4], the viability decrease was 94.4% (active). Besides, in [5], the tube area decrease is -14.9% (inactive). In addition, in assay [6], the GLP1 secretion stimulation is -3.6% (inactive). Moreover, the inhibition of viability in assay [7] is 93% (active). Besides, the viability decrease (inhibition) was 94% (active) in assay [8] and 99.7% (active) in assay [9]. In [10], the red/green cell ratio (normalised) was 1.06 (inactive). The normalised cell number in assay [10] (setting [15]) was found to be 1.17; in [10] (setting [16]), 1.23. Also, the fold change is 0.847 (inactive) in assay [11] (setting [17]) and 1.47 in [11] (setting [18]). For the same molecule, the cell count turned out to be 8980 in assay [11] (setting [19]) and 10600 in assay [11] (setting [20]).

Regarding `OC(CCN1CCCCC1)(c1ccccc1)C1CC2C=CC1C2` (stereo not given), the survival in assay [14] was 9.67 (inactive). Also, in [1], the parasite load remaining is 61.4% (inactive) and 36.1% (inactive). For the same molecule, the viability in assay [1] is 78.3% and 106%. The nuclear beta-catenin stimulation was 0.3% (inactive) in [2] (at 10 µM) and -0.7% in assay [2] (stimulation, at 2 µM). For the same molecule, the insulin secretion stimulation in assay [3] was 4.5% (inactive). The viability decrease in [4] is -65.7% (inactive). The tube area decrease in [5] was 1.4% (inactive). Also, the GLP1 secretion stimulation in assay [6] is -4% (inactive). Further, the inhibition of viability in [7] is 36.4% (inactive). The viability decrease (inhibition) is 39.6% (inactive) in [8] and 2.7% (inactive) in assay [9]. The red/green cell ratio (normalised) in assay [10] is 0.98 (inactive). Besides, the normalised cell number in assay [10] (setting [15]) amounted to 0.85; in assay [10] (setting [16]), 0.83. Also, the fold change was 1.01 (inactive) and 0.963 (inactive) and 0.83 (inactive) in assay [11] (setting [17]); 1.73 and 0.774 and 4.12 in assay [11] (setting [18]). In addition, the cell count is 10100 and 7400 and 10600 in [11] (setting [19]); 9960 and 7680 and 12700 in assay [11] (setting [20]). The values for the z-score in [12] (setting [21]) and in assay [12] (setting [22]) were -0.399 (inactive) and 0.122, respectively. For the same molecule, the remaining NAD in [13] was 10 nM (inactive).
